Records with an inconclusive call do not appear. Active and inactive are the calls of the source. Calls follow the shape of the dose curve; as a rule, active = well fitted cell-killing curve with a large enough effect; inconclusive = small, poorly fitted or top-dose-only effect; inactive = flat fitted curve, though single readings scatter.
Test: Cell Viability - LYMP1-002 - Assay at 16 hr (AID 948)
Conditions: LYMP1-002 lymphoblastoid cell viability; series mostly up to 92.2 µM
Description: NIH Chemical Genomics Center [NCGC]
NIH Molecular Libraries Screening Centers Network [MLSCN]
National Institutes of Environmental Health Sciences [NIEHS]
National Toxicology Program [NTP]
We have developed a 1536-well cell-based assay for quantitative high throughput screening (qHTS) against a number of cell lines to determine in vitro cytotoxicity of small molecules. This particular assay uses a human lymphoblastoid cell line (LYMP1-002) purchased from Coriell Institute for Medical Research.
NCGC Assay Protocol Summary:
The CellTiter-Glo luminescent cell viability assay (Promega) is a homogeneous method to measure the number of viable cells in culture. The end point readout of this assay is based on quantitation of intracellular ATP, an indicator of metabolic activity, using the luciferase reaction. Luciferase catalyzes the oxidation of beetle Luciferin to oxyluciferin and light in the presence of ATP. The luminescent signal is proportional to amount of ATP present.
Using the CellTiter-Glo luminescent cell viability assay, the amount of cellular ATP was measured in the lymphoblastoid cell line with complete culture medium following compound treatment for 16 hours. The assay was performed in opaque white Kalypsys 1536-well plates. In the screen, tetraoctylammonium bromide was used as positive control. Library compounds were measured for their ability to cause acute toxicity in the cell line, as reflected by a decrease in intracellular ATP levels, in a concentration-dependent manner. […] AC50 values were determined from concentration-response data modeled with the standard Hill equation.
qHTS protocol for CellTiter Glo lymphoblastoid cellular assay
[Step] [Parameter] [Value] [Description]
1. Reagent; 5 uL; 2500 lymphoblastoid cells/well
2. Time; 5 hr; 37 C incubation
4. Controls; 23 nL; Tetraoctylammonium bromide 6.4pM to 92 uM
5. Time; 16 hr; 37 C incubation
6. Reagent; 5 uL; CellTiter Glo reagent
7. Time; 30 min; Room Temperature
8. Detection; Luminescence; Viewlux plate reader
Keywords: cell viability, cytotoxicity, lymphoblastoid cell line, luminescence, NTPHTS, NTPHTS_NCGC, NIEHS, DSSTox, MLSMR, MLSCN, NIH Roadmap, qHTS, NCGC

| Structure (SMILES) | outcome |
| --- | --- |
| COc1ccc2c(c1)c(CC(=O)O)c(C)n2C(=O)c1ccc(Cl)cc1 | inactive |
| Clc1ccc(C(c2ccccc2Cl)C(Cl)Cl)cc1 (stereo not given) | inactive |
| COc1ccc(CCN(C)CCCC(C#N)(c2ccc(OC)c(OC)c2)C(C)C)cc1OC (stereo not given) | inactive |
| CC(COc1ccccc1)N(CCCl)Cc1ccccc1 (stereo not given) | inactive |
| CC(C)NCC(O)c1ccc(O)c(O)c1 (stereo not given) | inactive |
| Cc1cn([C@H]2C=C[C@@H](CO)O2)c(=O)[nH]c1=O | inactive |
| Cc1cn([C@H]2C[C@H](N=[N+]=[N-])[C@@H](CO)O2)c(=O)[nH]c1=O | inactive |
| O=c1c(-c2ccc(O)cc2)coc2cc(O)cc(O)c12 | inactive |
| Nc1ccn([C@H]2CC[C@@H](CO)O2)c(=O)n1 | inactive |
| O=c1[nH]cc(F)c(=O)[nH]1 | inactive |
| Cn1c(=O)c2[nH]cnc2n(C)c1=O | inactive |
| NCCS(=O)(=O)O | inactive |
| N[C@@H](Cc1c[nH]c2ccc(O)cc12)C(=O)O | inactive |
| CC(C)C(=O)Nc1ccc([N+](=O)[O-])c(C(F)(F)F)c1 | inactive |
| COc1ccc2[nH]cc(CCNC(C)=O)c2c1 | inactive |
| CCC1(c2ccccc2)C(=O)NCNC1=O | inactive |
| Cn1c(=O)c2c(ncn2C)n(C)c1=O | inactive |
| Nc1c2c(nc3ccccc13)CCCC2 | inactive |
| Cc1ccc(-c2cc(C(F)(F)F)nn2-c2ccc(S(N)(=O)=O)cc2)cc1 | inactive |
| NS(=O)(=O)c1cc2c(cc1Cl)NCNS2(=O)=O | inactive |

From PubChem BioAssay (NCATS)
